# Rows were chosen to be rich in hits. Some 2.8% of all compounds tested hit in one or more screens of this group.
# PAFAH1B2 inh = PAFAH1B2 (human) inhibition; inhibition, % at 3.39 µM; hit rate 1.2% among 340,000; recombinant PAFAH1B2, FP-rhodamine activity probe, fluorescence polarization;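 active means inhibition above the mean of all tested compounds plus 3 SD, cut at about 24% in these data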;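 further: 0% = enzyme with DMSO and 100% = wells lacking PAFAH1B2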
# PAFAH1B3 FP inh = inhibitors of human PAFAH1B3. inhibition, % at 3.39 µM. hit rate 0.28% among 340,000. Q15102. recombinant PAFAH1B3, FP-rhodamine probe, fluorescence polarization;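 active means inhibition above the screen-wide average of all tested compounds plus 3 SD, cut at about 25% in these data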;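 further: 0% = enzyme with DMSO only and 100% = wells lacking PAFAH1B3 protein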
# Target sequence (Q15102 whole entry, looked up): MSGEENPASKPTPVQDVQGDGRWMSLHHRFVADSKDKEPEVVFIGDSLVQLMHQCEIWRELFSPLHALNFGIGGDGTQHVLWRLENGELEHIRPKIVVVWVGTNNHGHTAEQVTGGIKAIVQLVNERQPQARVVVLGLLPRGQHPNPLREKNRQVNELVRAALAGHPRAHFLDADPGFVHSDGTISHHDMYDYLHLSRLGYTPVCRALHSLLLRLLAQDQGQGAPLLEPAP
# DAGLB inhibitor = diacylglycerol lipase beta (human) inhibition; Q8NCG7; HEK293T DAGLB membrane lysate, EnzChek fluorogenic substrate; inhibition, % at 5.17 µM; hit rate 0.059% among 340,000; AID 504411; in the data active means inhibition above about 34%;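 further: 0% = enzyme with vehicle and 100% = wells lacking enzyme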
# HTRA1 inh = blocks human HTRA1 serine peptidase; AID 504803; hit rate 0.5% among 340,000; inhibition, % at 5.96 µM; Q92743; recombinant HTRA1, FP-rhodamine activity-based probe, fluorescence polarization; in the data active means inhibition above about 36%;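 further: 0% = enzyme with DMSO and 100% = wells lacking enzyme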
# Target sequence (Q92743 whole entry, looked up): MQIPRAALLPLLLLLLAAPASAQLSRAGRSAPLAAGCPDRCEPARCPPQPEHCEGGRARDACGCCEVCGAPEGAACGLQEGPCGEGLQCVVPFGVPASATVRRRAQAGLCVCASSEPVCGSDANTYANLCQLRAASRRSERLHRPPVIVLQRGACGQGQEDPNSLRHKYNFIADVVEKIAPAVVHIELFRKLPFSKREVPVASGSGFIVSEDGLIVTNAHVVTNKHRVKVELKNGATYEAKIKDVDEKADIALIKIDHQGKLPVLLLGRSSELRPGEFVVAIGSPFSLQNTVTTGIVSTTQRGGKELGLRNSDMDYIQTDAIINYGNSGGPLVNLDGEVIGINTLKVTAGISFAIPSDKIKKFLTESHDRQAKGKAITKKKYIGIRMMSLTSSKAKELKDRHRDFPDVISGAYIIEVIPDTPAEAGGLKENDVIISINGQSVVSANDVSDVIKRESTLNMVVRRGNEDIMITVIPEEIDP
# PAFAH2 FP inh = inhibitors of human PAFAH2; inhibition, % at 3.39 µM; Q99487; hit rate 0.99% among 340,000; recombinant PAFAH2, FP-rhodamine activity probe, fluorescence polarization;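 active means inhibition above the mean over all tested compounds plus 3 SD, cut at about 30% in these data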;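 further: inhibitors block probe labeling of enzyme so polarization drops; 0% = enzyme with DMSO and 100% = wells lacking PAFAH2 protein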
# pPAFAH FP inh = pPAFAH (human) enzyme inhibition. recombinant pPAFAH, FP-rhodamine probe fluorescence polarization. hit rate 1.5% among 330,000. AID 463082. inhibition, % at 3.39 µM;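 active means inhibition above the mean inhibition across the screen plus 3 SD, cut at about 25% in these data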;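 further: inhibitors block binding of the rhodamine activity-based probe so polarization drops; 0% = enzyme with DMSO and 100% = wells lacking pPAFAH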
# PAFAH2 confirm = PAFAH2 (human) inhibition, confirmed. shares compounds with PAFAH2 FP inh. inhibition, % at 3.39 µM. hit rate 65% among 2,300. recombinant PAFAH2, FP-rhodamine activity probe, fluorescence polarization;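 active means mean inhibition over three repeats above a set limit taken from the earlier primary screen, cut at about 30% in these data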;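 further: inhibitor blocks binding of rhodamine activity probe so polarization falls; 0% = enzyme with DMSO and 100% = wells lacking PAFAH2 protein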
# An asterisk follows results filed as active; / = not tested or not shown; ! = not confirmed by another sample.
SMILES,PAFAH1B2 inh,PAFAH1B3 FP inh,DAGLB inhibitor,HTRA1 inh,PAFAH2 FP inh,pPAFAH FP inh,PAFAH2 confirm
O=c1c2cc(O)c(O)cc2oc2cc(O)c(C3OC(CO)C(O)C(O)C3O)c(O)c12 (stereo not given),11.6,20.7,-0.6,9.8,5.8,4.5,/
NC(=O)c1ccc(N2CCC(C(N)=O)CC2)c([N+](=O)[O-])c1,0.1,3.4,0.8,-0.1,-4.2,4.1,/
COc1ccc(NS(=O)(=O)c2cc([N+](=O)[O-])ccc2NN=Cc2ccccc2OCC(=O)O)cc1,7.6,14.0,8.4,-15.7,48.9*,21.4,22.4
O=C(ON=C1CCSCC1)c1ccccc1,0.7,4.8,0.9,-1.0,77.5*,7.6,76.1*
CSc1ccc(S(=O)(=O)N2CCC(C(=O)NCCN3CCOCC3)CC2)cc1,-1.7,6.2,-0.8,3.1,-16.2,-1.3,/
COc1ccc(/C=C/C(=O)OCC(=O)NC(C)CCc2ccccc2)cc1 (stereo not given),6.8,6.8,-4.2,-11.4,68.5*,6.7,55.2*
CCC(CO)Oc1cc(NC(=O)c2cccc(Cl)c2)c2ncn(C(C)C)c2c1 (stereo not given),7.6,13.7,-0.9,-12.7,-0.2,1.3,/
C/C(N)=C(/C#N)C(=O)CSc1nnc(Nc2c(C)cccc2C)s1,5.5,17.3,2.5,6.3,31.8*!,16.6,16.5
CCOC(=O)CC(=O)NC(CC(=O)OC)c1ccc(Br)cc1 (stereo not given),2.2,3.3,3.6,-1.1,9.4,-2.0,/
O=C1/C(=C\c2ccco2)SC(=S)N1C1CCS(=O)(=O)C1 (stereo not given),/,/,/,/,/,22.7,/
CCS(=O)(=O)c1ccc(O)c(NC(=O)COc2ccccc2)c1,6.5,0.6,2.8,2.3,47.5*,13.8,43.7*
Cc1cc(C)n(-c2ccc(C(=O)OCC(=O)Nc3ccccc3F)cc2)n1,2.6,4.7,-5.1,-4.0,61.9*,23.6,51.1*
Cn1cccc1C(=O)OCC(=O)Nc1ccc2c(c1)OCCO2,4.2,7.2,-0.6,8.9,49.1*,0.2,33.1*
Cc1ccsc1C(=O)OCC(=O)NCc1ccccc1,0.4,7.9,-1.6,0.1,33.8*,8.1,23.2
Cc1ccc(C)c(Sc2ccc(NC(=O)CCN3C(=O)NC4(CCCC4)C3=O)cc2)c1,3.5,-3.2,1.2,-55.0,49.5*,24.3,53.9*
CN(C)C(=O)c1cc(C(=O)c2ccccc2C(F)(F)F)c[nH]1,-3.6,0.6,0.7,1.3,2.9,4.4,/
Cc1ccc(NC(=O)COC(=O)c2ccco2)cc1,5.3,4.7,-1.3,-1.6,61.8*,1.3,53.3*
NC(=O)C1CCCN(C(=O)c2ccc3oc(Cc4ccc(Cl)cc4)nc3c2)C1 (stereo not given),10.6,2.0,-2.1,5.1,8.6,-2.0,/
CC(=O)Nc1ccc(C(=O)OCC(=O)NC(=O)NC2CCCCC2)cc1,-2.4,4.8,-1.4,12.3,53.0*,-1.6,38.6*
COc1cc(/C=N/N2CCN(c3ccccc3)CC2)cc(OC)c1OC(C)=O,-0.9,13.0,-1.9,11.0,10.3,8.4,/
O=C(COC(=O)c1ccccc1)Nc1ccc(Cl)cn1,0.2,7.4,-3.3,-3.5,45.8*,1.6,49.2*
O=[N+]([O-])c1cc(C(F)(F)F)ccc1N1CCCC(O)C1 (stereo not given),6.1,2.4,6.4,5.5,6.7,-3.5,/
O=C(COC(=O)/C=C/c1ccc(S(=O)(=O)N2CCOCC2)cc1)Nc1ccccc1F,5.9,9.8,-5.1,4.9,59.5*,9.1,42.1*
Nc1ccc(S(=O)(=O)Nc2nccs2)cc1N=Nc1ccccc1[N+](=O)[O-],14.1,20.7,13.5,7.6,53.5*,/,37.5*
CC(C)=CCC/C(C)=C/CNC(=O)CC1C[C@H](C(=O)N2CCOCC2)[C@@]2(C)c3[nH]c4ccccc4c3CCN2C1=O (stereo not given in full),6.8,1.5,-1.1,0.1,8.9,7.2,/
SMILES,PAFAH1B2 inh,PAFAH1B3 FP inh,DAGLB inhibitor,HTRA1 inh,PAFAH2 FP inh,pPAFAH FP inh,PAFAH2 confirm
CC(NC(=O)COC(=O)c1ccccc1O)C1CC2CCC1C2 (stereo not given),13.3,5.8,0.6,-5.6,23.5,8.0,/
O=[N+]([O-])c1ccc(S(=O)(=O)NN=Cc2ccc(Cl)c(Cl)c2)cc1,8.4,8.4,5.2,-1.0,3.9,/,/
COc1ccc(C)cc1NC(=O)CN1CCCC1c1ccc2c(c1)OCCCO2 (stereo not given),2.3,7.3,-6.7,-16.9,3.2,4.2,/
COc1ccc(NC(=O)/C(Cl)=C(/Cl)S(=O)(=O)Cc2ccccc2)cn1,8.2,-0.3,11.2,-8.9,41.0*,/,19.2
O=C(COC(=O)c1ccc(F)c(S(=O)(=O)N2CCOCC2)c1)Nc1ccc2c(c1)OCO2,1.7,3.9,-0.3,4.0,78.1*,/,65.3*
Cc1cc(=O)[nH]c(NNC(=O)c2ccc(Cl)cc2)n1,/,/,-4.1,3.7,/,/,/
Cc1ccc(SCCC(=O)OCn2nnc3ccccc3c2=O)cc1,21.9,2.3,-1.4,1.6,3.4,12.8,/
Cc1c(Cl)cccc1NC(=O)COC(=O)c1ccc(CN2CCCC2=O)cc1,-0.1,6.6,-3.6,9.2,76.0*,7.3,67.4*
CC[C@@H]1C=C(C(=O)O)[C@H](c2ccc(C)cc2)N1S(=O)(=O)c1ccc(C)cc1,7.6,7.4,-1.7,4.2,1.1,2.4,/
O=C(COC(=O)c1cccs1)NCc1ccccc1,1.9,9.8,-0.3,0.1,47.2*,5.8,33.8*
CCc1cc2c(=O)oc(-c3ccc(F)cc3)nc2s1,-5.7,-2.3,-1.9,-26.9,81.6*,13.5,83.8*
COc1ccc(Cl)cc1C(=O)NNC(=O)CSc1nncn1C,2.2,4.3,-2.1,4.1,-1.1,5.6,/
N#CC1=C(SCC(=O)Nc2cccc3cccnc23)NC(=O)C(C#N)C12CCCCC2 (stereo not given),10.9,8.7,1.3,-7.3,37.6*,8.7,27.0
CC1=CN2C(=N)/C(=C/c3ccco3)C(=O)N=C2S1,2.0,-1.9,0.4,2.8,-7.2,-6.1,/
O=C(COC(=O)/C=C/c1ccc(S(=O)(=O)N2CCOCC2)cc1)NCc1ccc(F)cc1,2.4,20.7,-2.5,-2.9,38.7*,8.6,34.5*
C=C1CCN([C@@H](C)C(=O)NCc2ccc(OC)cc2)S(=O)(=O)c2ccccc21,2.3,12.2,1.1,0.9,-6.0,4.3,/
CN=C(Nc1cccc(Cl)c1)SC1CC(=O)N(c2ccc(OC)cc2)C1=O (stereo not given),/,/,/,/,/,4.0,/
COc1ccc(C(=O)Nc2ccc3c(c2)OCO3)cc1S(=O)(=O)N1CCOCC1,/,/,2.6,-1.5,/,/,/
O=C(c1ccc(-c2cccc(C(F)(F)F)c2)o1)N1CCCC(C(F)(F)F)C1 (stereo not given),0.7,-3.7,-12.3,-20.7,33.5*,8.1,5.2

# Screening data (PubChem)
